Assay [1] is described as follows: NCI Yeast Anticancer Drug Screen. Data for the rad50 strain (AID 155).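 Note: 0% = growth of vehicle-only cultures of the same strain.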 The note with it: S. cerevisiae rad50 strain growth inhibition; at 50.0 µM; active compounds read high. The procedure, abridged:
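DNA repair mutant yeast, compound exposure, growth read-out; inhibition is taken relative to vehicle.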

A short description of assay [2]: NCI Yeast Anticancer Drug Screen. Data for the mec2-1 strain (AID 157). The note with it: S. cerevisiae mec2-1 strain, at 50.0 µM, active compounds read high. The procedure, abridged: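 Vehicle-treated cultures served as reference for growth inhibition of compound-exposed mec2-1 yeast.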
A short description of assay [3]: NCI Yeast Anticancer Drug Screen. Data for the sgs1 mgt1 strain (AID 161).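 Note: 0% = growth of cultures given vehicle only.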 As to conditions: S. cerevisiae sgs1 mgt1 strain, at 50.0 µM, active compounds read high. An outline of the steps: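 Read-out: growth inhibition vs vehicle controls. Cells: mutant yeast strain deficient in DNA damage repair.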
Assay [4] is described as follows: NCI Yeast Anticancer Drug Screen. Data for the cln2 rad14 strain (AID 165).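 Note: 0% = growth equal to vehicle treated cultures.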 As to conditions: S. cerevisiae cln2 rad14 strain, at 50.0 µM, active compounds read high. The procedure, abridged:
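Each compound was tested on cln2 rad14 yeast. Inhibition of growth was calculated against vehicle-exposed controls.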

A short description of assay [5]: NCI Yeast Anticancer Drug Screen. Data for the bub3 strain (AID 167). The note with it: S. cerevisiae bub3 mutant strain, at 50.0 µM, active compounds read high. An outline of the steps:
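In this screen, a yeast mutant lacking normal mitotic checkpoint function is challenged with compound. Relative growth versus vehicle gives the inhibition value.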

A short description of assay [6]: NCI Yeast Anticancer Drug Screen. Data for the mlh1 rad18 strain (AID 175). As to conditions: S. cerevisiae mlh1 rad18 strain growth inhibition; at 50.0 µM; active compounds read high. An outline of the steps: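 Vehicle-treated cultures served as the reference for growth inhibition in a yeast strain carrying DNA damage repair alterations exposed to each compound.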

The panel holds about 79,000 compounds, 15% with a hit somewhere; the sample as a whole holds those more often. A number with no mark means an inactive call. Active and inactive are the calls of the source. Cut-off read from the data, not from the text of the source: active = growth inhibition above about 70%; inactive = the rest.

For the compound `COc1ccccc1NC(C)=O`, the growth inhibition in assay [1] is 8.15%; in assay [2] it was 5.8%; in assay [3], 0.15%; in assay [4], 6%; in assay [5], 11.4%; in assay [6], -30.4%.

As for `O=C(NCC(C(=O)OCc1ccccc1)C(=O)OCc1ccccc1)OCc1ccccc1`, the growth inhibition in assay [1] is -8.9%; in assay [2] it was -13.8%; in assay [3], 1.55%; in assay [4], -14.1%; in assay [5], -24.4%; in assay [6], -12.3%.

Take `CCOC(=O)C(C#N)C(=O)c1ccccc1-c1ccccc1[N+](=O)[O-]` (stereo unspecified): the growth inhibition in assay [1] was 7.9%; in assay [2], 1.1%; in assay [3], 3.35%; in assay [4], -9.4%; in assay [5], -13.2%; in assay [6] it was 5%.

In the case of `CN(C)C(SCc1c(Cl)c(Cl)c(Cl)c(Cl)c1Cl)=[N+](C)C`, the growth inhibition in assay [1] was 19.4%; in assay [2], 6.3%; in assay [3], 15.4%; in assay [4], 11.8%; in assay [5], 7.15%; in assay [6], 28.6%.

For the compound `ICC1OCOC2C(CI)OCOC12` (stereo unspecified), the growth inhibition in assay [1] was 5.1%; in assay [2], 1.3%; in assay [3], -5.3%; in assay [4] it was -1.8%; in assay [5], 4.75%; in assay [6] it was 9.5%.

Regarding `O=[N+]([O-])c1ccc2nc(Cl)n[n+]([O-])c2c1`, the growth inhibition was 88.7% (active) in assay [1]; 93% (active) in assay [2]; 91.5% (active) in assay [3]; 89.3% (active) in assay [4]; 91.1% (active) in assay [5]; 91.8% (active) in assay [6].

Take `CC(O)(CCCCCl)c1nc2ccccc2s1` (stereo unspecified): the growth inhibition in assay [1] was 20.9%; in assay [2], -8.05%; in assay [3], 25.4%; in assay [4], -0.8%; in assay [5], 11.9%; in assay [6], 17.1%.

As for `CCN(CC)c1ccc(/C=C(\C)c2nc3ccc(Cl)cc3[nH]2)cc1`, the growth inhibition in assay [1] was -5.35%; in assay [2], 6.6%; in assay [3], 4.5%; in assay [4], 7%; in assay [5] it was -5.95%; in assay [6] it was -4.75%.

`N#C/C(=C/c1cccc([N+](=O)[O-])c1)C(=O)O`: the growth inhibition is 38% in assay [1]; 10.6% in assay [2]; 22.6% in assay [3]; 12.9% in assay [4]; 15.8% in assay [5]; 38% in assay [6].

As to `CC(=O)OC1CCC2C(C)(CCC3C2(C)CCC2(C)C4CC(C)(C)CCC4(C)CCC32C)C1C` (stereo unspecified), the growth inhibition in assay [1] is -15.1%; in assay [2], -6.25%; in assay [3], -11.8%; in assay [4], -38.1%; in assay [5], -0.05%; in assay [6] it was -11.8%.

Turning to `Cc1cccn2nnnc12`, the growth inhibition in assay [1] was -7.75%; in assay [2] it was -12.2%; in assay [3], -9.1%; in assay [4], 9%; in assay [5] it was 1.65%; in assay [6], -10.8%.

As for `CC(=O)NCCC(=O)NCCSC(C)=O`, the growth inhibition in assay [1] was -15%; in assay [2], -12%; in assay [3], 18.9%; in assay [4], 6.15%; in assay [5], -3.35%; in assay [6] it was 9.25%.

Regarding `CC1CCc2nc(N)nc(CC3CC(=O)NC(=O)C3)c2C1` (stereo unspecified), the growth inhibition in assay [1] was -2.75%; in assay [2], -5.65%; in assay [3], -8.7%; in assay [4], -45.5%; in assay [5], -12.8%; in assay [6] it was -3.2%.

Consider `CCCCCCCCC(=O)c1c(OC)oc(C=O)cc1=O`, for which the growth inhibition in assay [1] is -0.5%; in assay [2] it was -22.8%; in assay [3], 31.8%; in assay [4], 26.2%; in assay [5] it was -19.6%; in assay [6], 4%.

On to `CCOC(=O)/C(C#N)=C/Nc1c(C)n(C)n(-c2ccccc2)c1=O`, for which the growth inhibition in assay [1] was 0.95%; in assay [2] it was 10.3%; in assay [3], 6.75%; in assay [4], 16.4%; in assay [5], -0.85%; in assay [6], 13.6%.

With `CC(C)C(N=Cc1ccccc1O)C(=O)O` (stereo unspecified), the growth inhibition is -8.35% in assay [1]; -21.9% in assay [2]; -10.2% in assay [3]; -5.75% in assay [4]; -47.9% in assay [5]; -4.3% in assay [6].

Consider `NC(Cc1ccc(O)c(O)c1)C(=O)OCc1ccccc1` (stereo unspecified), for which the growth inhibition in assay [1] is 67.6%; in assay [2] it was 60.7%; in assay [3] it was 68.8%; in assay [4], 58.4%; in assay [5] it was 38.5%; in assay [6] it was 65.8%.

Consider `Cc1c(O)ccc(N=O)c1O`, for which the growth inhibition in assay [1] was 20.4%; in assay [2], 2.6%; in assay [3], 18.9%; in assay [4], 35.8%; in assay [5], -1.6%; in assay [6] it was 8.15%.

Regarding `Nc1ccc(S(=O)(=O)NC2C(O)OC(CO)C(O)C2O)cc1` (stereo unspecified), the growth inhibition in assay [1] was 15.6%; in assay [2], -16.2%; in assay [3], 6.65%; in assay [4] it was -21.6%; in assay [5], 9.7%; in assay [6], 28.4%.

For `Nc1nc(-c2ccccc2)c(Cl)c(-c2cc(Cl)ccc2O)n1`, the growth inhibition in assay [1] is -1.45%; in assay [2], -1.3%; in assay [3] it was -10.4%; in assay [4], 25.3%; in assay [5], 4.25%; in assay [6] it was 2.7%.

In the case of `Nc1nc(N)c2ncn(-c3ccc(Cl)cc3)c2n1`, the growth inhibition in assay [1] was -0.7%; in assay [2] it was 14.2%; in assay [3], 9.8%; in assay [4], -21.4%; in assay [5], -0.85%; in assay [6] it was 8.4%.

Source of the values: PubChem BioAssay (NCI).
